# ± gives the standard deviation.
# T1: HaloTag-ATRX ADD domain (163-292)
# T1 chain: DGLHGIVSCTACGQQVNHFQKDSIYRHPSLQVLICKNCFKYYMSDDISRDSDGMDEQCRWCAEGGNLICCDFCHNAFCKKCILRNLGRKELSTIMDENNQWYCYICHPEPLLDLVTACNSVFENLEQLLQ
# What was measured:
# Test in all cases: peptide microarray binding signal (635 nm), min-max normalized on array (fraction of array maximum); higher = stronger binding
# Settings in all cases: peptide region: H3 1-13
# [1] = biological target: T1, HaloTag-ATRX ADD domain (163-292)
# Procedure: (§1)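 Histone 13-mer peptides were synthesized as cellulose conjugates with a C-terminal 20-atom PEG linker and printed in triplicate on nitrocellulose. The sequence given is the unmodified backbone; PTMs (Kme1/2/3, Kac, Sph/Tph, Rme/Rme2a/Rme2s, Rcit) are listed in the label and the 'peptide modifications' condition. Slides were probed at 4 °C for 1 h with biotin-labelled (HQ)5-HaloTag reader fusions (ATRX-ADD, ING2-PHD) then streptavidin-Alexa647, or with rabbit histone antibodies then anti-rabbit Alexa647. The mean 635 nm signal of the triplicate spots was scaled 0-1 between the lowest and highest values on each array.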
# [2] = biological target: HaloTag-ING2 PHD (mouse Ing2 200-280)
# Procedure: as §1
# [3] = biological target: anti-H3K4me3 antibody ab8580
# Procedure: as §1
# [4] = biological target: anti-H3K9me3 antibody ab8898
# Procedure: as §1
# [5] = peptide modifications: H3R2me2a H3K4me1, binder concentration: 1:2,000 dilution
# [6] = peptide modifications: H3R2me2a H3K4me1, binder concentration: 1:10,000 dilution
# [7] = peptide modifications: H3R2me2a H3K9me1, binder concentration: 1:2,000 dilution
# [8] = peptide modifications: H3R2me2a H3K9me1, binder concentration: 1:10,000 dilution
# [9] = peptide modifications: H3R2me2a H3T6ph, binder concentration: 1:2,000 dilution
# [10] = peptide modifications: H3R2me2a H3T6ph, binder concentration: 1:10,000 dilution
# [11] = peptide modifications: H3R2me1 H3K9me3, binder concentration: 1:2,000 dilution
# [12] = peptide modifications: H3R2me1 H3K9me3, binder concentration: 1:10,000 dilution
# [13] = peptide modifications: H3R2me2a H3T3ph, binder concentration: 1:2,000 dilution
# [14] = peptide modifications: H3R2me2a H3T3ph, binder concentration: 1:10,000 dilution
# [15] = peptide modifications: H3R2me1 H3K9me1, binder concentration: 1:2,000 dilution
# [16] = peptide modifications: H3R2me1 H3K9me1, binder concentration: 1:10,000 dilution
# [17] = peptide modifications: H3R2me2a H3K9ac, binder concentration: 1:2,000 dilution
# [18] = peptide modifications: H3R2me2a H3K9ac, binder concentration: 1:10,000 dilution
# [19] = peptide modifications: H3R2me2a H3K9me2, binder concentration: 1:2,000 dilution
# [20] = peptide modifications: H3R2me2a H3K9me2, binder concentration: 1:10,000 dilution
# [21] = peptide modifications: H3R2me2a, binder concentration: 1:2,000 dilution
# [22] = peptide modifications: H3R2me2a, binder concentration: 1:10,000 dilution
# [23] = peptide modifications: H3R2me2a H3K4ac, binder concentration: 1:2,000 dilution
# [24] = peptide modifications: H3R2me2a H3K4ac, binder concentration: 1:10,000 dilution
binder,measurement,setting,value
ARTKQTARKSTGG [H3 1-13 A Rme2a T Kme Q T A R K S T G G],peptide microarray binding signal,"[1]; peptide modifications: H3R2me2a H3K4me1, binder concentration: 50 nM",0.0111 ± 0.00026
same,peptide microarray binding signal,"[1]; peptide modifications: H3R2me2a H3K4me1, binder concentration: 500 nM",0.0211 ± 0.001
same,peptide microarray binding signal,"[2]; peptide modifications: H3R2me2a H3K4me1, binder concentration: 10 nM",0.00585 ± 0.00028
same,peptide microarray binding signal,"[2]; peptide modifications: H3R2me2a H3K4me1, binder concentration: 100 nM",0.0274 ± 0.013
same,peptide microarray binding signal,[3]; [5],0.0329 ± 0.01
same,peptide microarray binding signal,[3]; [6],0.0417 ± 0.011
same,peptide microarray binding signal,[4]; [5],0.00468 ± 0.00097
same,peptide microarray binding signal,[4]; [6],0.00352 ± 0.00019
ARTKQTARKSTGG [H3 1-13 A Rme2a T K Q T A R Kme S T G G],peptide microarray binding signal,"[1]; peptide modifications: H3R2me2a H3K9me1, binder concentration: 50 nM",0.0646 ± 0.0083
same,peptide microarray binding signal,"[1]; peptide modifications: H3R2me2a H3K9me1, binder concentration: 500 nM",0.138 ± 0.008
same,peptide microarray binding signal,"[2]; peptide modifications: H3R2me2a H3K9me1, binder concentration: 10 nM",0.0387 ± 0.0036
same,peptide microarray binding signal,"[2]; peptide modifications: H3R2me2a H3K9me1, binder concentration: 100 nM",0.0709 ± 0.014
same,peptide microarray binding signal,[3]; [7],0.0175 ± 0.0013
same,peptide microarray binding signal,[3]; [8],0.0118 ± 0.0015
same,peptide microarray binding signal,[4]; [7],0.00838 ± 0.0011
same,peptide microarray binding signal,[4]; [8],0.00675 ± 0.00044
ARTKQTARKSTGG [H3 1-13 A Rme2a T K Q Tph A R K S T G G],peptide microarray binding signal,"[1]; peptide modifications: H3R2me2a H3T6ph, binder concentration: 50 nM",0.00602 ± 7.4e-05
same,peptide microarray binding signal,"[1]; peptide modifications: H3R2me2a H3T6ph, binder concentration: 500 nM",0.015 ± 0.0011
same,peptide microarray binding signal,"[2]; peptide modifications: H3R2me2a H3T6ph, binder concentration: 10 nM",0.00549 ± 0.00043
same,peptide microarray binding signal,"[2]; peptide modifications: H3R2me2a H3T6ph, binder concentration: 100 nM",0.00964 ± 0.0013
same,peptide microarray binding signal,[3]; [9],0.00198 ± 0.00026
same,peptide microarray binding signal,[3]; [10],0.0032 ± 0.00025
same,peptide microarray binding signal,[4]; [9],0.00112 ± 3.5e-05
same,peptide microarray binding signal,[4]; [10],0.000923 ± 1.9e-05
ARTKQTARKSTGG [H3 1-13 A Rme T K Q T A R Kme3 S T G G],peptide microarray binding signal,"[1]; peptide modifications: H3R2me1 H3K9me3, binder concentration: 50 nM",1 ± 0.14
same,peptide microarray binding signal,"[1]; peptide modifications: H3R2me1 H3K9me3, binder concentration: 500 nM",1 ± 0.23
same,peptide microarray binding signal,"[2]; peptide modifications: H3R2me1 H3K9me3, binder concentration: 10 nM",0.0582 ± 0.011
same,peptide microarray binding signal,"[2]; peptide modifications: H3R2me1 H3K9me3, binder concentration: 100 nM",0.106 ± 0.024
same,peptide microarray binding signal,[3]; [11],0.088 ± 0.024
same,peptide microarray binding signal,[3]; [12],0.0951 ± 0.017
same,peptide microarray binding signal,[4]; [11],0.544 ± 0.12
same,peptide microarray binding signal,[4]; [12],0.357 ± 0.091
ARTKQTARKSTGG [H3 1-13 A Rme2a Tph K Q T A R K S T G G],peptide microarray binding signal,"[1]; peptide modifications: H3R2me2a H3T3ph, binder concentration: 50 nM",0.00567 ± 0.00034
same,peptide microarray binding signal,"[1]; peptide modifications: H3R2me2a H3T3ph, binder concentration: 500 nM",0.0135 ± 0.00068
same,peptide microarray binding signal,"[2]; peptide modifications: H3R2me2a H3T3ph, binder concentration: 10 nM",0.00501 ± 0.00013
same,peptide microarray binding signal,"[2]; peptide modifications: H3R2me2a H3T3ph, binder concentration: 100 nM",0.00737 ± 0.00044
same,peptide microarray binding signal,[3]; [13],0.00262 ± 0.00056
same,peptide microarray binding signal,[3]; [14],0.00434 ± 0.00077
same,peptide microarray binding signal,[4]; [13],0.000755 ± 0.00011
same,peptide microarray binding signal,[4]; [14],0.000577 ± 6.2e-06
ARTKQTARKSTGG [H3 1-13 A Rme T K Q T A R Kme1 S T G G],peptide microarray binding signal,"[1]; peptide modifications: H3R2me1 H3K9me1, binder concentration: 50 nM",0.0572 ± 0.0022
same,peptide microarray binding signal,"[1]; peptide modifications: H3R2me1 H3K9me1, binder concentration: 500 nM",0.108 ± 0.011
same,peptide microarray binding signal,"[2]; peptide modifications: H3R2me1 H3K9me1, binder concentration: 10 nM",0.0402 ± 0.0095
same,peptide microarray binding signal,"[2]; peptide modifications: H3R2me1 H3K9me1, binder concentration: 100 nM",0.0772 ± 0.0086
same,peptide microarray binding signal,[3]; [15],0.00991 ± 0.0016
same,peptide microarray binding signal,[3]; [16],0.008959 ± 8.7e-05
same,peptide microarray binding signal,[4]; [15],0.00462 ± 0.00079
same,peptide microarray binding signal,[4]; [16],0.0045 ± 0.00015
ARTKQTARKSTGG [H3 1-13 A Rme2a T K Q T A R Kac S T G G],peptide microarray binding signal,"[1]; peptide modifications: H3R2me2a H3K9ac, binder concentration: 50 nM",0.132 ± 0.1
same,peptide microarray binding signal,"[1]; peptide modifications: H3R2me2a H3K9ac, binder concentration: 500 nM",0.0324 ± 0.01
same,peptide microarray binding signal,"[2]; peptide modifications: H3R2me2a H3K9ac, binder concentration: 10 nM",0.0189 ± 0.0011
same,peptide microarray binding signal,"[2]; peptide modifications: H3R2me2a H3K9ac, binder concentration: 100 nM",0.0301 ± 0.0026
same,peptide microarray binding signal,[3]; [17],0.00698 ± 0.00018
same,peptide microarray binding signal,[3]; [18],0.00799 ± 0.0008
same,peptide microarray binding signal,[4]; [17],0.00634 ± 0.0012
same,peptide microarray binding signal,[4]; [18],0.0094 ± 0.0049
ARTKQTARKSTGG [H3 1-13 A Rme2a T K Q T A R Kme2 S T G G],peptide microarray binding signal,"[1]; peptide modifications: H3R2me2a H3K9me2, binder concentration: 50 nM",0.169 ± 0.018
same,peptide microarray binding signal,"[1]; peptide modifications: H3R2me2a H3K9me2, binder concentration: 500 nM",0.197 ± 0.0079
same,peptide microarray binding signal,"[2]; peptide modifications: H3R2me2a H3K9me2, binder concentration: 10 nM",0.06 ± 0.00075
same,peptide microarray binding signal,"[2]; peptide modifications: H3R2me2a H3K9me2, binder concentration: 100 nM",0.0848 ± 0.012
same,peptide microarray binding signal,[3]; [19],0.0133 ± 0.0025
same,peptide microarray binding signal,[3]; [20],0.0229 ± 0.0084
same,peptide microarray binding signal,[4]; [19],0.0303 ± 0.0053
same,peptide microarray binding signal,[4]; [20],0.0191 ± 0.0015
ARTKQTARKSTGG [H3 1-13 A Rme2a T K Q T A R K S T G G],peptide microarray binding signal,"[1]; peptide modifications: H3R2me2a, binder concentration: 50 nM",0.0208 ± 0.00057
same,peptide microarray binding signal,"[1]; peptide modifications: H3R2me2a, binder concentration: 500 nM",0.0355 ± 0.025
same,peptide microarray binding signal,"[2]; peptide modifications: H3R2me2a, binder concentration: 10 nM",0.00889 ± 0.00042
same,peptide microarray binding signal,"[2]; peptide modifications: H3R2me2a, binder concentration: 100 nM",0.0186 ± 0.0037
same,peptide microarray binding signal,[3]; [21],0.0031 ± 0.00032
same,peptide microarray binding signal,[3]; [22],0.0016 ± 7.1e-05
same,peptide microarray binding signal,[4]; [21],0.00127 ± 7.4e-05
same,peptide microarray binding signal,[4]; [22],0.000634
ARTKQTARKSTGG [H3 1-13 A Rme2a T Kac Q T A R K S T G G],peptide microarray binding signal,"[1]; peptide modifications: H3R2me2a H3K4ac, binder concentration: 50 nM",0.0125 ± 0.00079
same,peptide microarray binding signal,"[1]; peptide modifications: H3R2me2a H3K4ac, binder concentration: 500 nM",0.0335 ± 0.0053
same,peptide microarray binding signal,"[2]; peptide modifications: H3R2me2a H3K4ac, binder concentration: 10 nM",0.0118 ± 0.0039
same,peptide microarray binding signal,"[2]; peptide modifications: H3R2me2a H3K4ac, binder concentration: 100 nM",0.0337 ± 0.0021
same,peptide microarray binding signal,[3]; [23],0.00455 ± 0.00093
same,peptide microarray binding signal,[3]; [24],0.00639 ± 0.00058
same,peptide microarray binding signal,[4]; [23],0.0124 ± 0.0014
same,peptide microarray binding signal,[4]; [24],0.0053 ± 0.00063
